Rows were chosen to be rich in hits. Some 7.5% of all compounds tested hit in one or more screens of this group.
Rab9 promoter act: activates the Rab9 promoter; Potency, µM (doses to about 9.22 µM), actives largely listed as activators; Huh7 Rab9 promoter-luciferase reporter, luminescence, 24 h; AID 485297; actives 2.8% (n = 320,000); note: nearly all actives have a fitted effect of over 60% in size
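Stable Rab9-luc Huh7, 1500 cells/well, 2 h settle; cmpd in DMSO, 24 h, 37 °C/5% CO2; luciferase reagent 10 min RT; luminescence.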
FLuc counter: inhibits or activates purified firefly luciferase, miR-21 counter-screen. P08659. purified FLuc, Km substrates, luminescence inhibition. Potency, µM (top dose mostly 57.5 µM), most hits filed as inhibitors. actives 6.9% (n = 360,000). AID 588342; note: nearly all actives have a fitted effect of over 55% in size
Target sequence (P08659 whole entry, looked up): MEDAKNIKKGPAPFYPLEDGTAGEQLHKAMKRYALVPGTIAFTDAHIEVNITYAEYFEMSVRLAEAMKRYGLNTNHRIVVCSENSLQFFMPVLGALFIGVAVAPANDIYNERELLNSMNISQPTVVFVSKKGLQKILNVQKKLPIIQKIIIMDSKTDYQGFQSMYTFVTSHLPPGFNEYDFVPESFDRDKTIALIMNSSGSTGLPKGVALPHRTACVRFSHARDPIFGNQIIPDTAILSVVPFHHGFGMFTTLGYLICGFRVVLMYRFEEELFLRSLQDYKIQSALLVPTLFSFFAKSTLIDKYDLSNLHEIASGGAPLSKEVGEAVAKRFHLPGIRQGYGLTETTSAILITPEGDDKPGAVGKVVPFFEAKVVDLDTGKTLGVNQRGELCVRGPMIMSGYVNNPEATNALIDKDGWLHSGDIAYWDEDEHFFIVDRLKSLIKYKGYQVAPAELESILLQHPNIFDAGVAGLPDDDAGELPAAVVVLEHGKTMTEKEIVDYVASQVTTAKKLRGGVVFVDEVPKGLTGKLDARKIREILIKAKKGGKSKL
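Purified P. pyralis luciferase, 10 nM final, with Km-level 10 uM D-luciferin and 10 uM ATP in 50 mM Tris acetate pH 7.5, 10 mM Mg acetate, 0.01% Tween-20, 0.05% BSA; 6-point qHTS titration about 60 µM downward; luminescence read.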
SMN2 splice enh: increases expression of the SMN2 splice variant; HEK293 SMN2-luciferase splicing reporter, luminescence, 30-36 h; AID 1458; actives 2.8% (n = 210,000); Potency, µM (top dose mostly 46.1 µM), usual class: activators; note: nearly all actives have a fitted effect of over 55% in size
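qHTS luciferase splicing reporter: luminescence rises when SMN2 exon 7 is included in transfected HEK293 cells. Compound exposure lasted 30-36 h at 37C, with 4.5 mM final sodium butyrate as control, followed by a ONE-Glo read.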
ELG1 genotox: inducers of genotoxicity in HEK293T ELG1-luciferase cells. HEK293T ELG1-luciferase reporter, luminescence, 16 h. Potency, µM (doses to about 46 µM), most hits filed as activators. actives 1.3% (n = 330,000). AID 504466; note: nearly all actives have a fitted effect of over 60% in size
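HEK293T cells expressing luciferase-tagged ELG1 were treated with compound or DMSO for 16 hr at 37°C. Luciferase activity was then read after 30 min with ONE-Glo at room temperature; rising signal flags genetic stress.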
Luc counter: Kinase-Glo luciferase inhibition (counter-screen) | Kinase-Glo luciferase, ATP luminescence, 8 min | actives 0.28% (n = 200,000) | Q27757 | Potency, µM (series often up to 38.3 µM), hits mostly inhibitors; note: nearly all actives have a fitted effect of over 60% in size
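Compounds were added to a substrate mix at pH 7.2 (50 mM imidazole, 10 uM ATP, within the enzyme's linear range), followed by Kinase-Glo detection reagent; luminescence was measured after 8 minutes at ambient temperature.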
NPC1 promoter act: activators of NPC1 promoter | Huh7 NPC1 promoter luciferase reporter, 24 h | Potency, µM (top dose mostly 9.22 µM), usual class: activators | actives 2.4% (n = 320,000); note: nearly all actives have a fitted effect of over 60% in size
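Stable NPC1-promoter luciferase Huh7 line; cpd (DMSO) 24 h, 37 °C, 5% CO2; Amplite luciferase reagent 10 min RT; luminescence readout. qHTS format.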
A number is an active result; . = inactive; ? = inconclusive; / = not tested or not shown; [ ] = remark or other dose. Calls come from the whole dose curve; as a rule, active = well fitted curve in the direction sought with a large enough effect; inconclusive = small, poorly fitted or top-dose-only effect, or another doubt; inactive = no such curve, though single readings can be large; an effect the other way counts as inactive or inconclusive.

SMILES	Rab9 promoter act	FLuc counter	SMN2 splice enh	ELG1 genotox	Luc counter	NPC1 promoter act
Cc1cc(C=C2C(=O)c3ccccc3C2=O)c(C)n1-c1ccc(C(=O)O)cc1	.	19µM	/	.	/	.
Cc1ccc(Nc2ccc(C(=O)O)cc2N)cc1	.[1.84 µM]	5.36µM	?	?	.	?
CCS(=O)(=O)C1=NN2C(=N)/C(=C\c3ccc(OC(=O)c4ccco4)c(Br)c3)C(=O)N=C2S1	.	15µM	/	.[9.26 µM]	/	.
COc1cc2c(cc1OC)C(c1ccc(Cl)cc1)N(c1ccc(C)c(F)c1)C(=O)C2 (stereo not given)	/	.	.	/	/	/
C/C(=N\Nc1nc2ccccc2[nH]1)c1cc2ccccc2o1	?	2.4µM	13µM	?	.	.
S=C(Nc1ccc(Cl)cc1)c1nc2ccccc2s1	3.5µM	6.7µM	?	.	.	4µM
Cc1nn(C)c2c1c(C(F)(F)F)cc(=O)n2CC(=O)N1CCCCC1C (stereo not given)	/	.	/	/	/	/
Cc1ccc(C(=O)NC(Cc2cccc(F)c2)C(=O)O)cc1 (stereo not given)	/	/	/	.	/	/
COc1ccc(NC(=O)C2=Cc3ccccc3OC2)cc1	0.56µM	1.5µM	7.9µM	0.52µM	.	0.4µM
Cc1nc(-c2ccc(Cl)cc2)sc1C1(C)CC(c2cccc(F)c2)=NO1 (stereo not given)	.	23.9µM	/	.	/	.
Cc1c(NC(=S)NC(=O)Cc2ccccc2)cccc1C(=O)O	.	?	.	.	.	.
Cc1cccc(N(C)C(=O)CSc2nc3ncccc3o2)c1	/	.	/	/	/	/
Cc1ccc(-c2cc(C(=O)N3CCN(S(=O)(=O)c4ccc(Br)cc4)CC3)[nH]n2)c(C)c1	/	.	/	/	/	/
Cc1ccc(/C=C2/NC(=O)N(Cc3ccccc3F)C2=O)s1	.	.	/	.	/	.
O=C(Nc1cc2c(cc1C(=O)c1ccccc1Cl)OCCO2)c1ccccc1	/	.	.	/	/	/
O=C(COc1ccc(F)cc1)Nc1ccc2c(c1)OCCO2	3.98µM	5.36µM	/	?	/	2.82µM
CCCN(C(=O)c1cn(C)c(=O)c2cc(OC)c(OC)cc12)c1ccc(CC)cc1	/	.	/	/	/	/
CN(CC(=O)Nc1ccc(F)cc1)C(=O)COC(=O)c1cccc(N(C)C)c1	1.41µM	?	/	?	/	2.24µM
CCc1ccccc1N1C(=O)N(Cc2ccc(C#N)cc2)c2ccccc2S1(=O)=O	/	.	/	/	/	/
Cc1csc2ncc(C(=O)Nc3ccccc3F)c(=O)n12	?	?	12.6µM	11.6µM	.	?
O=C(O)c1ccccc1NS(=O)(=O)c1ccc(F)c(Cl)c1	/	/	/	/	.	/
COC(=O)c1sccc1N/N=C/c1cccc(OC)c1O	3.2µM	0.95µM	0.56µM	?	10µM	3.5µM
O=C(O)c1cncc(C#CCC2CCCCC2)c1	2.8µM	?	/	.	/	?
CCc1ccc(C(=O)COC(=O)C(NC(=O)C2CCC(C)CC2)C(C)C)cc1 (stereo not given)	/	1.7µM	.	/	/	/
Cc1ccc2nc(-c3ccc(N)cc3)sc2c1S(=O)(=O)O	/	/	14µM	/	/	/
SMILES	Rab9 promoter act	FLuc counter	SMN2 splice enh	ELG1 genotox	Luc counter	NPC1 promoter act
COc1ccc(S(=O)(=O)N(Cc2nc(-c3ccc(Cl)cc3)no2)C2CCCCC2)cc1	/	.	.	/	/	/
COC(=O)c1ccccc1NC(=O)c1ccc2c(Cl)c3c(nc2c1)CCCC3	/	12µM	.	/	/	/
O=C(CSc1ncccc1-c1nc2ccccc2[nH]1)N1CCc2ccccc21	2.8µM	7.6µM	.	?	.	?
COc1ccc(S(=O)(=O)N2CCOCC2)cc1NC(=O)c1cc2c(s1)CCCC2	.	.	.	.	.	.
CCN(CC)C(=O)CSc1nc(-c2ccccc2)cc(-c2ccc(OC)cc2)c1C#N	/	16.9µM	.	/	/	/
C[C@@](N)(C(=O)O)c1ccc(P(=O)(O)O)cc1	/	/	/	/	.	/
CC(=O)N1CCC2(CC1)OC(=O)C(C)=C2C(=O)Nc1cccc(Cl)c1C	/	.	/	/	/	/
Cc1csc(SCCN2C(=O)c3ccccc3C2=O)n1	?	13.5µM	.	?	.	?
CN(C)c1ccc(/C=C(/NC(=O)c2ccccc2)C(=O)N2CCCC2)cc1	.	16.9µM	/	.	/	.
Clc1ccc(-c2noc(/C=C/c3ccccc3)n2)cc1	.	?	/	?	/	.
COc1ccc(N2CC(NC(=O)CCc3ccccc3)CC2=O)cc1OC (stereo not given)	/	.	/	/	/	/
Cc1cccc2c1OCC/C2=N\NC(=O)COc1ccccc1Cl	3.16µM	3.79µM	.	?	.	2.24µM
CC1Sc2ccc(C(=O)OCc3ccccc3Cl)cc2NC1=O (stereo not given)	1µM	2.1µM	/	?	/	2.2µM
Cc1nc(C)c(-c2csc(Nc3ccc(N)cc3)n2)s1	.	11µM	/	.	/	?
O=C(/C=C/c1cccs1)NC1CC1	.	.	.	.	.	.
Cc1ccccc1-c1nc2cc(NC(=O)COc3ccc(F)cc3)ccc2o1	/	.	/	/	/	/
Cc1ccc(C(=O)CSc2ccc(-c3ccccc3)nn2)cc1	.	?	.	.	.	.
COc1cc(C)ccc1OCCCn1c(-c2ccc(Cl)cc2)nc2ccccc2c1=O	/	.	.	/	/	/
COc1ccc(CC2=CC(=O)c3ccccc3C2=O)cc1	.	2.4µM	/	.	/	.
CN(C(=O)CSc1nc2ccc(NC(=O)CCc3ccccc3)cc2s1)c1ccccc1	/	.	/	/	/	/
Cc1cccc(NC(=O)c2cc3c(=O)n(Cc4cccnc4)ccc3nc2C)c1	/	.	/	/	/	/
Cc1ccc(-c2cc(-c3cccs3)[nH]n2)c(O)c1	.	6.7µM	.	4.1µM	.	.
Cc1ccc(CCNC(=O)C2COc3ccccc3C2)cc1 (stereo not given)	/	.	/	/	/	/
O=C(c1ccccc1Cl)N1CCCCC1CCN1CCOCC1 (stereo not given)	/	.	.	/	/	/
CCC(Sc1nncn1C)C(=O)Nc1nnc(-c2ccccc2Cl)s1 (stereo not given)	.	.	.	?	.	.
CN(C)c1ccc(/C=N/N2C(=O)c3ccccc3C2=O)cc1	.	0.43µM	/	.	/	.
CCn1c(C)nc2cc(C(=O)OC)ccc21	.	.	/	.	.	.
O=C1c2ccccc2C(=O)c2c(Nc3ccc(CCO)cc3)ccc(O)c21	?	?	/	.	/	?
Cn1c(CNC2CCCCC2)nc2ccccc21	.	.	.	.	.	.
CCn1nnc2sc3c(c2c1=O)CCC(C)C3 (stereo not given)	?	13.5µM	.	.	.	?

Screening data (PubChem)
